# Results published in ChEMBL document CHEMBL4513216, “Probing the Open Global Health Chemical Diversity Library for Multistage-Active Starting Points for Next-Generation Antimalarials” (ACS Infect Dis, 2020).
# Out of some 65,000 compounds screened, about 2,100 (3.2%) showed an effect of 50% or more. The median lay at about -52%. The list comes from a sample in which strong results are over-represented; it also holds similar structures and randomly drawn compounds.
# Tested on: Plasmodium falciparum
# Assay: Screen against P. falciparum Asexual Blood Stage (ABS), at 5uM
# Assay type: functional, Dd2
# Conditions: tested at 5 uM
row,Structure (SMILES),INHIBITION [%]
1,Fc1cccc(-c2nccnc2C2CCCNC2)c1 (stereo not drawn),14.9
2,CC(C)c1cc(C(=O)NCCN2CCOCC2)nc(N2CCCC2)n1,-70.3
3,O=S(=O)(C1CC1)N1CC[C@]2(C[C@@H](Oc3ncccc3F)CO2)C1,-24.1
4,CNC(=O)c1nc(CN2CCOC(CCCC(C)C)C2)no1 (stereo not drawn),-32
5,CN1CCCC1CNC(=O)CCOc1ccc(Cl)cc1 (stereo not drawn),67.9
6,Cn1ccnc1CN(Cc1ccccn1)Cc1ccccc1Cl,79.4
7,Cc1cnn(CCCOc2ccc3c(c2)OCO3)c1,-30.8
8,O=C(c1cnco1)N1CCC(Cc2cccc3ncccc23)CC1,-2.05
9,CCn1cc(NC(=O)CN2CCC(Oc3ccc(F)cc3)CC2)c(C)n1,-33.8
10,COCCNC(=O)c1ccc2c(=O)n3c(nc2c1)CCCC3,-68
11,O=C(N1CCSCC1)C1(O)Cc2ccccc2C1,-41.2
12,Fc1ccc(CN2CCCC2Cn2cncn2)c2ncccc12 (stereo not drawn),13.9
13,CO[C@H]1CN(Cc2cc(Cn3cncn3)c(C)cc2C)CC[C@H]1N,-28.2
14,CN(C)CC(C)(C)Cn1cnc(-c2ccccc2)c1-c1ncc[nH]1,-81.8
15,COc1cc(CNCc2ccc(C(C)O)cc2)cc2c1OCO2 (stereo not drawn),9.88
16,CN(C)CCN1CCOCC2(CCCN(C(=O)c3ccccn3)C2)C1 (stereo not drawn),-26.3
17,COCCN(Cc1sccc1C)C(=O)C1CCCN(C(N)=O)C1 (stereo not drawn),-75.6
18,C=Cn1cc(CN2CCC(c3ncc(Cl)cc3S(C)(=O)=O)CC2)c(C)n1,14.8
19,O=C(O)Cn1ccc(=O)c2ccccc21,-123
20,O=S1(=O)CCC(CNc2cc(-c3ccccc3)nc3ccnn23)C1 (stereo not drawn),-47.3
21,C[C@@H]1CN(c2nc(N)nc3c2CCC3)C[C@]1(C)O,-48.4
22,CC(C)c1[nH]c2ncccc2c1CN1CCC(O)CC1,-59.2
23,O=C(NCC(=O)N1CCCC1)c1nn(-c2ccccc2F)cc1O,-120
24,CN(Cc1cscn1)C(=O)C(c1ccccc1)N1CCSCC1 (stereo not drawn),13.8
25,CC(C)c1ccc(C(CN)N2CCc3sccc3C2)cc1 (stereo not drawn),69.8
26,CC(C)N(C)Cc1cnc2n1CCN(Cc1cccc(C#N)c1)C2,10.6
27,Cc1nc(C)n(CC2CCCCN2CC(=O)Nc2c(C)n[nH]c2C)n1 (stereo not drawn),54.2

row,Structure (SMILES),INHIBITION [%]
1,c1ncc(Nc2nccc(C3CCCCN3CC3CCCCC3)n2)cn1 (stereo not drawn),52
2,CC(=O)N1CCCN(Cc2ccon2)c2ccccc21,-22.6
3,O=C1CCC2(CCC(NCc3cccnc3)CC2)N1Cc1ccccc1 (stereo not drawn),-16.6
4,CC(C)CNC(=O)c1cccc(CN2CCc3c(ncn3C)C2)c1,-103
5,Cc1noc(C)c1CN1CCC(c2nc3cc(Cl)ccc3o2)CC1,58.5
6,Cc1cc(C)n(C2CN(CC(O)c3ccc(F)cc3)C2)n1 (stereo not drawn),62.8
7,Cc1cccc(CN2CCc3nnc(CN(C)C)n3CC2)n1,-108
8,CNC(=O)COC1COC2(CCN(Cc3ccncc3F)CC2)C1 (stereo not drawn),-146
9,N#CCCN(CCC#N)Cc1ccc(Br)c2cccnc12,-103.4
10,CCc1ccc(CN(CCCn2ccnc2)Cc2ccc(C)s2)o1,21.9
11,O=C([C@H]1COC[C@H]2CN(C3CCCC3)C[C@H]21)N1CCCO1,-99.5
12,Cc1nc(C)n(C2CCCN(C(=O)COc3ccccc3)C2)n1 (stereo not drawn),-30.7
13,COc1ccc(C)cc1C(=O)NC(CC(=O)O)c1cccs1 (stereo not drawn),-134
14,COC[C@H]1CCCN1c1nccc(-c2cnn(-c3ccccc3C)c2)n1,-32.9
15,Cc1ccc(C(C(=O)NCCN2CCCCCC2)N(C)C)cc1 (stereo not drawn),58.5
16,Cc1nonc1CN(C)c1nc(-c2cccnc2)nc2c1CCNC2,69.5
17,CCN(CC)C(CNS(=O)(=O)NCc1ccccc1)c1ccco1 (stereo not drawn),67
18,O=C(O)c1cccc2c(Br)cccc12,-180
19,OCCN1CCN(Cc2cnc3c(-c4ccccc4)cnn3c2)CC1,20.3
20,CC(C)(C)NS(=O)(=O)c1ccccc1CNCc1ccccc1,43.3
21,CCOc1ccc(NC(C)=O)cc1S(=O)(=O)Nc1cc(C)on1,-90.8
22,Cc1ccc(N2CCCC(NCc3ccccn3)C2)nn1 (stereo not drawn),-71.8
23,CN1CCCC[C@@H]2[C@H]1[C@@H](c1ccccc1)CCN2C(=O)c1ccccc1,-15.8
24,CCOCCNc1nc(C2CCCC2)nc2c1cnn2C,-129
25,CC(C)(C)c1cc(C(=O)NCCN2CCCS2(=O)=O)[nH]n1,34.4
26,Cc1nn(C)c(C)c1CN(C)CC1(O)CCCN(C)C1 (stereo not drawn),-56.8
